High-throughput results: PubChem, several laboratories
Compounds with a hit are over-represented: about 1.5% of the library has one in this group of screens.
IDE cell inh – cellular human IDE inhibition. HEK cells, FAbetaB cleavage, fluorescence polarization. inhibition, % at 5.59 µM. AID 434962. P14735. actives 0.41% (n = 320,000);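 active = percent inhibition above the average of all tested compounds plus 3 SD, set per screening campaign, cut at about 16% in these data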;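 note: IDE supplied by intact live HEK cells; FP after avidin binding of uncleaved biotin substrate so inhibition keeps polarization high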
BCLXL inh – Bcl-xL (human) inhibition; Q07817; GST-Bcl-xL / FITC-Bim BH3 peptide fluorescence polarization; inhibition, % at 10.9 µM; actives 0.7% (n = 320,000);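 active = inhibition above the mean of all tested compounds plus 3 SD, cutoff set per campaign, cut at about 30% in these data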;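 note: inhibitors lower millipolarization by displacing the labeled peptide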
Target sequence (Q07817 whole entry, looked up): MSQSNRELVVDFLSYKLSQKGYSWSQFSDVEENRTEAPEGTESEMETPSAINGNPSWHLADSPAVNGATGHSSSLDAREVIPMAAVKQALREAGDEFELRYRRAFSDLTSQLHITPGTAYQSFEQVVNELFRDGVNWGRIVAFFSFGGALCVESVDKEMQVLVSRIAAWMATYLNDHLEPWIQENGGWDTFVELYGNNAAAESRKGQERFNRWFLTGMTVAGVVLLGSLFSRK
GLD-1 RNA inh – GLD-1-TGE RNA interaction inhibition (C. elegans); actives 0.44% (n = 320,000); inhibition, % at 5.96 µM; Q17339; purified GLD-1 + fluorescein TGE RNA, fluorescence polarization;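 active = percent inhibition above a per-plate cutoff, the plate mean of test compounds plus 3 SD, cut at about 30% in these data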
MEX-5 binding – C. elegans MEX-5 TCR-2 RNA binding activity; activity score (negative = inhibition of binding), % at 10 µM; MEX-5/FITC-TCR2 RNA binding, fluorescence polarization; active compounds read low; Q9XUB2; actives 0.38% (n = 300,000);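 active = inhibition past about -25% in most replicates, and total fluorescence under double the plate's negative control median, limit read from the data; inconclusive = replicates evenly split on the limit, or fluorescence at least double controls; inactive = too little inhibition in most replicates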
IDE act – IDE (human) activation, cell-based; actives 0.073% (n = 340,000); AID 493087; HEK cells, FAbeta-B cleavage, fluorescence polarization; 0% vehicle, 100% cell-free pure enzyme wells; activation, % at 5.96 µM; P14735;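 active = activation above the mean of all tested compounds plus 3 SD, set per screening campaign, cut at about 17% in these data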
MCL1-BIM inh – MCL1-BIM-BH3 interaction inhibition (human) | actives 0.68% (n = 320,000) | GST-MCL1 / FITC-Bim-BH3 fluorescence polarization | Q07820 | inhibition, % at 10.9 µM | AID 2057;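 active = inhibition above the mean inhibition of all tested compounds plus 3 SD, set per campaign, cut at about 40% in these data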;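 note: higher means more loss of mP so more displacement of Bim peptide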
Target sequence (Q07820 whole entry, looked up): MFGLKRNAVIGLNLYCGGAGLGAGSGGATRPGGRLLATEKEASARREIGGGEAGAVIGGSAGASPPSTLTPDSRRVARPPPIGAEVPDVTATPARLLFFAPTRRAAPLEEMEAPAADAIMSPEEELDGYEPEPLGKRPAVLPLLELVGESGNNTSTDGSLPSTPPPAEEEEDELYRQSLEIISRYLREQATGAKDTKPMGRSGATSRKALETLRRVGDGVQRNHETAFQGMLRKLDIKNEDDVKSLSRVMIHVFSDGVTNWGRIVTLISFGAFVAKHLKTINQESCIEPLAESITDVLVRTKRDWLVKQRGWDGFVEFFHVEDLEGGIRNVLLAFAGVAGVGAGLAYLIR
IDE inh confirm – confirmation of human insulin-degrading enzyme inhibitors in cells. shares compounds with IDE cell inh. HEK cells, FAbetaB cleavage, fluorescence polarization. inhibition, % at 5.59 µM. actives 51% (n = 1,200). AID 435028;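 active = mean inhibition across triplicate wells above the cutoff set by the earlier primary insulin-degrading enzyme screen, cut at about 16% in these data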
HEK cytotox – kills HEK cells in IDE inhibitor counter-screen. shares compounds with IDE cell inh. HEK293 cytotoxicity, ATP luminescence. inhibition, % at 5.59 µM. actives 28% (n = 1,200). AID 449730; in the data active = inhibition above about 22%
Hits are given with their value; 0 = inactive; ? = inconclusive; - = no result given.

SMILES	IDE cell inh	BCLXL inh	GLD-1 RNA inh	MEX-5 binding	IDE act	MCL1-BIM inh	IDE inh confirm	HEK cytotox
Cc1ccc(OCC(=O)NCc2cccs2)c([N+](=O)[O-])n1	0	0	0	0	0	0	-	-
Cc1cc(C(=O)N2CCN(c3ccc(C(F)(F)F)cn3)CC2)c(C)o1	16.9	0	0	0	0	0	0	0
CC1=CC2=NC(=O)/C(=C/c3coc4ccc(Cl)cc4c3=O)C(=N)N2O1	62	0	0	?	0	0	97	0
CSC1=NSC2=NC(=O)/C(=C/c3coc4ccccc4c3=O)C(=N)N12	72	44	0	-	0	52	45	0
O=C(Nc1ncc2c(n1)-c1ccccc1CC2)C1CC1	0	0	0	0	0	0	-	-
S=c1[nH]nc(Nc2cccc(Cl)c2)s1	17.0	0	0	0	0	0	0	0
COc1ccc(OC)c(NC(=S)NCc2cccs2)c1	0	0	0	0	0	0	-	-
CN(C(=O)c1cccs1)C1(C)CCS(=O)(=O)C1 (stereo not given)	0	0	0	0	0	0	-	-
O=C(Cn1c(=O)n(Cc2ccco2)c(=O)c2c3c(sc21)CCCC3)Nc1ccccc1	0	0	0	0	0	0	-	-
O=C(Nc1ccccc1C(=O)O)c1cccc(N2C(=O)c3ccccc3C2=O)c1	0	0	0	0	0	0	-	-
N#C/C(=C/c1ccc(N2CCOCC2)o1)c1nc2ccccc2[nH]1	35.5	0	0	-	0	0	26.0	28.5
CCSc1ccccc1C(=O)Nc1cc(OC)c(OC)c(OC)c1	17.8	0	0	0	0	0	0	0
CC(C)(C)C(=O)N1CCN(c2ccnc3cc(Cl)ccc23)CC1	34	0	0	0	0	0	17	0
CCOC(=O)c1c(C)n(-c2ccc(C)cc2)c2ccc(OCC(O)CNCC3CCCO3)cc12 (stereo not given)	16.8	0	0	0	0	0	0	0
Cc1sc2ccc3sccc3c2[n+]1C	20.5	0	0	0	0	0	0	0
Cc1nn(C)c(Sc2ccccc2N)c1[N+](=O)[O-]	28	0	0	0	0	0	0	0
COc1cccc(NC(=O)N2CCN(c3ccc(C(F)(F)F)cn3)CC2)c1	18.1	0	0	0	0	0	0	26.1
Cc1ccnc2nc(C(=O)OCC(=O)c3ccc(NC(=O)CC(C)C)cc3)nn12	0	-	0	-	0	-	-	-
CCOC(=O)N1CCN(S(=O)(=O)CCNC(=O)c2ccc(F)cc2)CC1	0	0	0	0	0	0	-	-
O=C(N=C1SC2CS(=O)(=O)CC2N1c1cc(Cl)ccc1Cl)C1CCCO1 (stereo not given)	0	0	0	0	0	0	-	-
COc1ccc2c(=O)c(Oc3ccc(C(=O)O)cc3)c(C(F)(F)F)oc2c1	18	0	0	0	0	0	0	0
O=C(CCl)Nc1ccc(N2CCCCCC2)cc1	0	0	0	0	0	0	-	-
CCOC(=O)C1C(=O)C=C(/C=C/c2ccc(N(C)C)cc2)CC1c1ccccc1 (stereo not given)	40.4	0	0	?	0	0	129.3	24.0
CC(Oc1ccc2c(c1)c1ccnc3c4ccccc4c(=O)n2c13)C(=O)NCCN1CCOCC1 (stereo not given)	0	0	0	0	0	0	-	-
Cc1ccc(/C=C/C(=O)NC(=S)Nc2ccc(S(=O)(=O)Nc3cc(C)on3)cc2)cc1	24.5	0	0	0	0	0	20.9	0
SMILES	IDE cell inh	BCLXL inh	GLD-1 RNA inh	MEX-5 binding	IDE act	MCL1-BIM inh	IDE inh confirm	HEK cytotox
CCCCn1c(=NC(=O)c2ccco2)c(C(=O)OCC)cc2c(=O)n3ccccc3nc21	0	0	0	0	0	0	-	-
NC[C@H](Cc1ccccc1)NCCCCC1CCCCC1	0	0	0	-	0	0	-	-
O=c1[nH]c(Nc2ccccc2)cc2ccccc12	19.0	54.2	55.2	0	0	0	0	0
O=c1[nH]oc2cc(Cl)ccc12	16.7	0	0	0	0	0	0	0
CN1C2C=C3C(C#N)=C(N)C(C#N)(C#N)[C@H](c4c(F)cccc4F)[C@H]3C1CC2 (stereo not given in full)	0	0	0	0	0	0	-	-
CSC1=NSC2=NC(=O)/C(=C/c3coc4ccc(O)cc4c3=O)C(=N)N12	30	52	0	?	0	0	37	0
O=C(C1CCCCC1)N1CCN(c2ccnc3cc(Cl)ccc23)CC1	24	0	0	0	0	0	23	42
O=C(Nc1ccc(-c2nc3ccccc3s2)cc1)c1cc(-n2cnnc2)ccc1Cl	21.5	0	0	0	0	0	0	67.2
O=C(C1CCC1)N1CCN(c2ccnc3cc(Cl)ccc23)CC1	21	0	0	0	0	0	18	0
COc1ccccc1N1CCN(C(=O)c2ccc(-c3nc4ccccc4s3)o2)CC1	0	0	0	-	0	0	-	-
c1ccc(CNc2c3ccccc3nc3ccccc23)cc1	0	0	0	0	0	0	-	-
CCOc1ccc2[nH]c3c(NCCc4ccc(OC)c(OC)c4)ncnc3c2c1	17.4	0	0	0	0	0	0	40.9
O=C(CN1CCN(Cc2ccccc2Cl)CC1)N/N=C/C=C/c1ccccc1[N+](=O)[O-]	22.1	0	0	0	0	0	0	0
Cc1ccccc1NS(=O)(=O)c1ccc(C(=O)NNC(=O)c2ccccc2O)cc1	0	0	0	0	0	0	-	-
COc1ccccc1-c1coc2c(CN3CCN(CCO)CC3)c(O)ccc2c1=O	0	0	0	0	0	0	-	-
CC(C)CN(C(=O)Cn1nnc(-c2ccc(F)cc2)n1)C1CCS(=O)(=O)C1 (stereo not given)	0	0	0	0	0	0	-	-
CCC1=NN2C(=N)/C(=C\c3ccc(SCc4ccco4)o3)C(=O)N=C2S1	21.9	0	0	-31.7	0	0	0	0
Cn1c(NC(=O)c2ccccc2Br)cc(=O)n(C)c1=O	0	0	0	0	0	0	-	-
COc1cc(/C=C/c2nc3ccccc3s2)cc(OC)c1O	142	0	0	0	0	0	103	0
Cc1cc(CSc2ccccc2)ccc1NC(=O)c1ccc(CN2CCOCC2)cc1	25.1	0	0	0	0	0	0	75.4
O=C(CN1CCN(S(=O)(=O)c2cccs2)CC1)NCC1CCCCC1	0	0	0	-	0	0	-	-
CCOCCCNc1ncnc2c1[nH]c1ccccc12	21.2	0	0	0	0	0	0	37.6
Cc1nc(-c2ccccc2)sc1C(=O)NN	0	0	0	0	0	0	-	-
